These entries were drawn from the full list.
PostGolgi yeast – growth inhibition of a yeast mutant, post-Golgi transport screen | post-Golgi transport phenotypic cell assay | inhibition, % at 10 µM | actives 0.9% (n = 98,000) | AID 739;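 also: yeast cells grown in 1536-well plates; yeast grown about 18 h at 30C before absorbance read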
PostGolgi ctrl – growth of the yeast control strain, post-Golgi counter-screen; efflux-deficient yeast background strain, growth absorbance A615, 16 h; inhibition, % at 10 µM; actives 5% (n = 98,000); AID 738
CYP2C19 act – cytochrome P450 2C19 (human) activation; activation factor at 5 µM; recombinant CYP2C19, luciferin-H EGE luminescence; stronger effect = higher value; 0 = fully inhibited enzyme, 1 = untreated enzyme; AID 1025; 96,000 tested, under 10 active;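 active = activation factor of at least 2 at 5 µM in the primary screen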;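 also: 0 = wells with 2.5 mM tranylcypromine and 1 = vehicle-only wells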
Target sequence (P33261 whole entry, looked up): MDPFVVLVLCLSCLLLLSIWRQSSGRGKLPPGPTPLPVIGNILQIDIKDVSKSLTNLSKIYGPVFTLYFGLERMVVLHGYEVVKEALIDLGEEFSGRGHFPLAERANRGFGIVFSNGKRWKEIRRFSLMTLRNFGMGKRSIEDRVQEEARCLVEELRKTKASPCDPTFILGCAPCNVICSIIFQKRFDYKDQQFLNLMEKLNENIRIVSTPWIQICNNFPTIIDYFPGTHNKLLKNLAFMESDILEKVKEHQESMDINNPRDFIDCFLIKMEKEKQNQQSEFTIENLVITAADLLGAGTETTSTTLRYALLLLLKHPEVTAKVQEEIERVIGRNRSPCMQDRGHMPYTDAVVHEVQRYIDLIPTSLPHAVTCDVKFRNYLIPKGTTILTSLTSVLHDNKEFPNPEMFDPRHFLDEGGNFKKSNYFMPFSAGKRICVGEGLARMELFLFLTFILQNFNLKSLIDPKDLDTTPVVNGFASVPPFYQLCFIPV
CYP2C9 inh – blocks human cytochrome P450 2C9; P11712; CYP2C9 Supersomes, luciferin-H conversion, luminescence; inhibition, % at 5 µM; actives 20% (n = 96,000); AID 777;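 active = blocking of liver enzyme CYP2C9 beyond about 50% at 5 µM, limit read from the data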
CYP2C19 inh – inhibitors of human CYP2C19. actives 21% (n = 96,000). P33261. AID 778. inhibition, % at 5 µM. CYP2C19 Supersomes, luciferin-H EGE luminescence, 30 min;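 active = CYP2C19 inhibition above a set limit at 5 µM in the primary screen, cut at about 50% in these data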;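 also: plate controls were negative control wells for no effect and 2.5 mM tranylcypromine positive control for full effect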
CYP2C9 act – increases human cytochrome P450 2C9 activity; actives 1.4% (n = 96,000); activation factor at 5 µM; P11712; recombinant CYP2C9, luciferin-H conversion, luminescence; stronger effect = higher value; factor 1 = untreated enzyme, 0 = blocked; AID 1024;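 active = activation factor of 2 or more for CYP2C9 at a 5 µM dose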;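 also: 0 = sulfaphenazole-blocked wells and 1 = vehicle-only wells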
* marks the source's active call; other numbers are inactive results. Rule as the data show it, unless noted: active = inhibition above about 30%; inactive = the rest.

What do the screens show for `O=C(Oc1c(Cl)cc(Cl)c2ccccc12)N1CCCCC1`?
PostGolgi yeast: -5.0; PostGolgi ctrl: 37.1*; CYP2C19 act: 1.1; CYP2C9 inh: -77.4; CYP2C19 inh: -14.3; CYP2C9 act: 1.8

What do the screens show for `CCn1nc(-c2ccccc2)nc2c(=O)n(C)c(=O)nc1-2`?
PostGolgi yeast: 105.6*; PostGolgi ctrl: 101.6*

Results for COc1cccc(Oc2c(C)oc3cc(OC(=O)N(C)C)ccc3c2=O)c1 ?
PostGolgi yeast: -0.2; PostGolgi ctrl: 6.5; CYP2C19 act: 0.2; CYP2C9 inh: 41.7; CYP2C19 inh: 84.7*; CYP2C9 act: 0.6

Results for Fc1ccc(C2=CCN(C(c3cccs3)c3nnnn3CCc3ccccc3)CC2)cc1 (stereo not drawn) ?
PostGolgi yeast: 4.3; PostGolgi ctrl: 43.1*; CYP2C19 act: 0.5; CYP2C9 inh: 73.8*; CYP2C19 inh: 50.1*; CYP2C9 act: 0.3

How did CCOC(=O)N1CCC(NC(=O)CCc2nc(C3=CCN(C)CC3)no2)CC1 do in these assays?
PostGolgi yeast: 24.8; PostGolgi ctrl: 5.8; CYP2C19 act: 1; CYP2C9 inh: 1.7; CYP2C19 inh: 0.6; CYP2C9 act: 1

Results for Cn1c(O)c(C(=N)COc2cccc(Cl)c2)c(=O)n(C)c1=O ?
PostGolgi yeast: 3.6; PostGolgi ctrl: -0.5; CYP2C19 act: 1.1; CYP2C9 inh: 4.0; CYP2C19 inh: -6.3; CYP2C9 act: 1

How did CN(C)C1=NP(N(C)C)(N(C)C)=NC(c2ccccc2)=N1 do in these assays?
PostGolgi yeast: -2.1; PostGolgi ctrl: 15.2; CYP2C19 act: 1; CYP2C9 inh: -4.0; CYP2C19 inh: 2.9; CYP2C9 act: 1

What do the screens show for `C(#CCN1CCOCC1)COCc1ccccc1`?
PostGolgi yeast: 5.5; PostGolgi ctrl: -1.7; CYP2C19 act: 1; CYP2C9 inh: -3.3; CYP2C19 inh: 1.3; CYP2C9 act: 1

Results for Cc1nc2cc(-c3ccccc3)nn2c(C)c1CCC(=O)N1CCC2(CC1)OCCO2 ?
PostGolgi yeast: 8.5; PostGolgi ctrl: 16.5; CYP2C19 act: 0.9; CYP2C9 inh: 1.9; CYP2C19 inh: 10.3; CYP2C9 act: 1

What do the screens show for `Cc1ccc(S(=O)(=O)CC(C)(O)C(=O)Nc2cccc(C(F)(F)F)c2)cc1` (stereo not drawn)?
PostGolgi yeast: 7.4; PostGolgi ctrl: 2.3; CYP2C19 act: 0.5; CYP2C9 inh: 17.1; CYP2C19 inh: 47.9; CYP2C9 act: 0.8

How did COc1nc(NC(C)C)nc(NC(C)C)n1 do in these assays?
PostGolgi yeast: -3.1; PostGolgi ctrl: -2.3; CYP2C19 act: 0.9; CYP2C9 inh: 10.4; CYP2C19 inh: 7.4; CYP2C9 act: 0.9

How did CC(C)CCC1(CN2CCCC2=O)C(=O)NC(=O)NC1=O do in these assays?
PostGolgi yeast: 13.5; PostGolgi ctrl: 22.1

Results for Cc1cc(C)c(C(=O)CN2CCOCC2)c(C)c1 ?
PostGolgi yeast: 20.0; PostGolgi ctrl: -5.3; CYP2C19 act: 0.8; CYP2C9 inh: -13.7; CYP2C19 inh: 15.0; CYP2C9 act: 1.1

What do the screens show for `CCN(CC)c1ccc(N=Cc2c(O)n(-c3cc(OC)ccc3OC)c(=O)[nH]c2=O)cc1`?
PostGolgi yeast: -13.0; PostGolgi ctrl: -0.9

Results for CC(=NCc1cccnc1)c1c(O)n(-c2ccccc2C)c(=O)[nH]c1=O ?
PostGolgi yeast: 9.8; PostGolgi ctrl: 1.8; CYP2C19 act: 0.2; CYP2C9 inh: 60.4*; CYP2C19 inh: 83.7*; CYP2C9 act: 0.4

Results for O=C(C1CC(c2ccc(F)cc2)=NO1)N1CCC2(CC1)OCCO2 (stereo not drawn) ?
PostGolgi yeast: 3.5; PostGolgi ctrl: 6.4; CYP2C19 act: 0.1; CYP2C9 inh: -7.6; CYP2C19 inh: 93.8*; CYP2C9 act: 1.1

Compound activity from PubChem BioAssay.
